Shown are actives, neighbours in structure and some others; about 11% of the full set was active somewhere.
ALDH1A1 block: qHTS Assay for Inhibitors of Aldehyde Dehydrogenase 1 (ALDH1A1); AID 1030, 2008; 220,000 tested, 7.3% active; Purified ALDH1A1, NADH fluorescence, propionaldehyde substrate; Potency, µM (titrated, usually from 75.3 µM), inactives show at the top dose activity, negative = inhibition, actives largely listed as inhibitors;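 note: potency is the fitted concentration of half-maximal effect; plate controls were no enzyme wells and a reference inhibitor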
Target sequence (P00352 whole entry, looked up): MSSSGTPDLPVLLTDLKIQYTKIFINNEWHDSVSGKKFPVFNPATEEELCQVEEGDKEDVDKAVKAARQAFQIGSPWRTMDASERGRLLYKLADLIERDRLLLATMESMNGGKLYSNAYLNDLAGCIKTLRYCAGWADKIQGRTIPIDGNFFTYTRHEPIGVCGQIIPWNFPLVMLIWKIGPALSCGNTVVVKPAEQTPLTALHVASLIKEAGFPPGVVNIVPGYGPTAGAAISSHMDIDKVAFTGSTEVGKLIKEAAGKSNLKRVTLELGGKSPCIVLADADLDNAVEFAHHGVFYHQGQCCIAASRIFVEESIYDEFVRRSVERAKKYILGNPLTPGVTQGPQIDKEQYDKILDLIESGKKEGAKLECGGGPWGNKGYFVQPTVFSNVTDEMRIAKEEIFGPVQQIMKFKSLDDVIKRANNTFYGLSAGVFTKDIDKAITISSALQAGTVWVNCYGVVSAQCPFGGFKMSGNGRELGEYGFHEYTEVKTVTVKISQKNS
PNC assembly inh: High Content Assay for Compounds that inhibit the Assembly of the Perinucleolar Compartment; activity change (PNC), negative = inhibition, % at 10 µM; PC3M PTB-GFP, PNC prevalence imaging, 16 h; stronger effect = lower value; 140,000 tested, 3.1% active; AID 2417, 2010;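 active = readout at or below -70, meaning at least 70% loss of cells showing the perinucleolar compartment, a nuclear body marking cancer cells; inconclusive = readout between -30 and a set limit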;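 note: plate controls were DMSO wells for no effect and camptothecin positive control wells for full effect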
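Read-out is percentage of cells bearing a perinucleolar compartment, from automated 20x imaging of fixed, Hoechst-stained PC3M PTB-GFP cells. Cells were seeded 4 h, then exposed 16 h to compound (23 nl of library stock) in duplicate plates.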
HPGD block: qHTS Assay for Inhibitors of HPGD (15-Hydroxyprostaglandin Dehydrogenase). purified HPGD, NADH fluorescence kinetic, PGE2 substrate. AID 894, 2007. Potency, µM, for inactives: at the highest dose activity change, negative = inhibition, most hits filed as inhibitors. 15-hydroxyprostaglandin dehydrogenase [NAD(+)] (Homo sapiens), P15428. 150,000 tested, 4.3% active; note: potency is the fitted concentration of half-maximal effect
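NADH formation kinetics: reaction with 30 uM PGE2 and 1 mM NAD+ (final), 20 nM enzyme, Tris-HCl pH 8 with Tween 20, after 15 min compound preincubation at room temperature. Fluorescence change, last versus first of five reads.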
* hit, by the source's call; [ ] = remark or other dose. Unless noted, calls come from the whole dose curve; as a rule, active = well fitted inhibition curve with a large enough effect (not every such curve was filed as active); inconclusive = small, poorly fitted or top-dose-only effect, or another doubt; inactive = no such curve, though single readings can be large or run the other way. Unless noted, % is set by controls: 0 for no effect and ±100 for the full control effect.

Screening CCCSC1=C(C#N)C2(CCCCC2)C(C#N)=C(N)N1 returned ALDH1A1 block 2µM*.
For CC(=O)N1CCN(C(=S)c2cccc([N+](=O)[O-])c2)CC1 the results were ALDH1A1 block -18%, PNC assembly inh 4 and HPGD block -18%.
Screening O=C(NCc1ccco1)Nc1ccc(Br)cc1 returned ALDH1A1 block 3%, PNC assembly inh 10 and HPGD block -8%.
`Cc1sc2nc(CSc3cccc(C(F)(F)F)c3)[nH]c(=O)c2c1C` gave ALDH1A1 block -9% and PNC assembly inh 1.
Screening CCNC(=O)NC(=O)CSc1ccccc1F returned ALDH1A1 block 10%, PNC assembly inh -26 and HPGD block 4%.
`N/C(=N\OC(=O)CCn1cccc(C(F)(F)F)c1=O)c1ccc(Cl)cc1` gave ALDH1A1 block -7%.
`Cc1cc2cc(C)c3nnc(SCC(=O)Nc4ccc(S(=O)(=O)N5CCCCC5C)cc4)n3c2cc1C` (configuration not stated) gave ALDH1A1 block inconclusive, PNC assembly inh -3 and HPGD block -12%.
Screening CN(C)c1ccc(NC(=S)NC(=O)/C=C/c2ccco2)cc1 returned ALDH1A1 block 5%.
For Cc1ccc(-c2csc3nnc(SCC(=O)Nc4nsc(-c5ccccc5)n4)n23)cc1 the results were ALDH1A1 block 8.9µM*, PNC assembly inh 7 and HPGD block -4%.
Screening CN1CCS/C1=C/C=C1\SC(=S)N(CC(=O)O)C1=O returned ALDH1A1 block 11µM*.
CC(=O)c1cccc(NC(=S)NCCc2ccc(F)cc2)c1 was read as ALDH1A1 block -4%.
For CC(=O)c1ccccc1N(C(=O)c1ccco1)C(C(=O)NC1CCCC1)c1ccc(N2CCOCC2)cc1 (configuration not stated) the results were ALDH1A1 block -7%.
`CCOC(=O)c1c(C)[nH]c(C(=O)CSc2nnc(-c3cccs3)n2Cc2ccccc2)c1C` gave ALDH1A1 block -1%, PNC assembly inh -20 and HPGD block -19%.
Screening CCCC(c1nnnn1Cc1ccc(F)cc1)N1CCN(C)CC1 (configuration not stated) returned ALDH1A1 block -8%.
Cc1ccc(C)c(NC(=O)c2cc(-c3cccnc3)nc3ccccc23)c1 was read as ALDH1A1 block 5%.
For CCOC(=O)CCN1C(=O)[C@H]2[C@H]3[C@H](O)[C@H](O)C/C(=N/NC(=O)OCc4ccc(OC)cc4)[C@H]3CC[C@@H]2C1=O the results were ALDH1A1 block -5%[13.5 µM].
Screening Cc1ccc(S(=O)(=O)O[C@H]2CC(C(C)(C)C)CC[C@@H]2c2ccccc2)cc1 (some centres not stated) returned ALDH1A1 block 0%[13.5 µM] and HPGD block -9%.
`CN(C)c1nc(Oc2ccc(=O)n(-c3ccccc3)n2)nc(N2CCOCC2)n1` gave ALDH1A1 block 0%, PNC assembly inh inconclusive and HPGD block -2%.
For COc1ccccc1N(CCN1C(=O)c2cccc3cccc(c23)C1=O)C(=O)c1ccncc1 the results were ALDH1A1 block 7%.
For COc1ccccc1CNC(=O)C1CCN(C(=O)NC2CCCCC2)CC1 the results were ALDH1A1 block -1%.
COCCC(=O)NNS(=O)(=O)c1ccc(Cl)cc1 was read as ALDH1A1 block 3%, PNC assembly inh inconclusive and HPGD block 0%.
For CCc1ccc2[nH]c(=O)c(CN(CCCN3CCOCC3)C(=O)Nc3ccc(F)cc3)cc2c1 the results were ALDH1A1 block inconclusive, PNC assembly inh 19 and HPGD block inconclusive.
`c1csc(C2Nc3cccc4cccc(c34)N2)c1` gave ALDH1A1 block inconclusive, PNC assembly inh 48 and HPGD block inconclusive.
`O=C(c1ccccc1C(=O)N1CCN(c2ccccc2)CC1)N1CCN(c2ccccc2)CC1` gave ALDH1A1 block inconclusive, PNC assembly inh -9 and HPGD block -2%.
O=C(O)c1ccccc1C(=O)N1CCN(c2ccccc2)CC1 was read as ALDH1A1 block 16µM*, PNC assembly inh -26 and HPGD block -12%.
Screening CC1(C)CC(=O)C2=C(C1)OC(N)=C(C#N)C2c1ccccc1 (configuration not stated) returned ALDH1A1 block 14µM*, PNC assembly inh 31 and HPGD block -17%.
Screening COc1cc(NC(=O)CCCl)cc(-n2cnnn2)c1 returned ALDH1A1 block -10%.
`CCOc1cc(OCC)cc(C(=O)Nc2cccnc2)c1` gave ALDH1A1 block -3%, PNC assembly inh -91* and HPGD block -2%.
Screening COc1cc(SC)ccc1C(=O)N1CCN(c2ccccc2OC)CC1 returned ALDH1A1 block 1%.
Cc1ccc(NC(=O)CSc2ccc(-c3ccco3)nn2)cc1 was read as ALDH1A1 block 3.2µM*.
CCn1nnnc1SCC(=O)N1CCCc2ccccc21 was read as ALDH1A1 block 3.5µM*, PNC assembly inh 205 and HPGD block -10%.
Cc1cccn2c(CNC3CCCc4ccccc43)c(C(=O)N3CCCCC3)nc12 (configuration not stated) was read as ALDH1A1 block 20µM*.
Screening C=C1C(=O)O[C@@H]2[C@@H]1CC/C(C)=C\CC[C@@]1(C)O[C@H]21 returned ALDH1A1 block 10µM* and HPGD block -1%.
S=C(Nc1ccc2c(c1)OCO2)Nc1ccc2c(c1)OCO2 was read as ALDH1A1 block inconclusive, PNC assembly inh -20 and HPGD block -29%.
For CCN(CC)S(=O)(=O)c1cc(C(=O)Nc2cccnc2)ccc1Cl the results were ALDH1A1 block 4.5µM*, PNC assembly inh inconclusive and HPGD block -7%.
Cc1cccc2nc(Cn3c(=O)n(CCCC(=O)NCc4ccco4)c(=O)c4ccccc43)cc(=O)n12 was read as ALDH1A1 block 20µM*, PNC assembly inh inconclusive and HPGD block 28µM*.
For CC1CCN(C(=O)c2cc(-c3ccccc3O)on2)CC1 the results were ALDH1A1 block 14µM*, PNC assembly inh inconclusive and HPGD block 14µM*.
`O=C(Nc1ccc2c(c1)OCO2)c1cccs1` gave ALDH1A1 block inconclusive, PNC assembly inh -9 and HPGD block 25µM*.
`O=C(CCCN1C(=O)/C(=C\c2cccs2)SC1=S)Nc1ccc(C(=O)O)cc1` gave ALDH1A1 block -8%.
For CCOC(=O)C(=O)Nc1nnc(C2CCCCC2)s1 the results were ALDH1A1 block 32µM*, PNC assembly inh 24 and HPGD block 16µM*.
`COc1ccc(-c2coc3cc4oc(=O)c5ccccc5c4cc23)cc1F` gave ALDH1A1 block -6%, PNC assembly inh -81* and HPGD block inconclusive.
Screening [ClH+][Cu][ClH+].[Cu].[OH2+]c1ccc2ccccc2c1CN1CCCCC1.[OH2+]c1ccc2ccccc2c1CN1CCCCC1 returned ALDH1A1 block 1.8µM* and HPGD block -13%.
CCN(CC)c1ccc(NC(=O)Nc2ccccc2C(F)(F)F)cc1 was read as ALDH1A1 block 4µM*, PNC assembly inh 8 and HPGD block -8%.
`Cc1ccc(Cn2c(/C=C/c3ccco3)nc3ccccc32)cc1` gave ALDH1A1 block inconclusive, PNC assembly inh -19 and HPGD block inconclusive.

Source: PubChem BioAssay
